Structures are written as SMILES. The whole screen tested about 2,300 compounds, of which about 1,400 (61%) were called active. Inconclusive results (about 29%) are left out. Calls come from the whole dose curve; as a rule, active = well fitted inhibition curve with a large enough effect; inconclusive = small, poorly fitted or top-dose-only effect, or effect the other way; inactive = no such curve, though single readings can be large or run the other way. So high a share suggests a set chosen from earlier hits. Some of the results follow.
Potency is the fitted concentration of half-maximal effect.

The nature of this assay: Confirmation screen for delayed death inhibitors of the malarial parasite plastid, 96 hour incubation. Note: nearly all actives have a fitted effect of over 60% in size. Particulars: P. falciparum luciferase growth in erythrocytes; series mostly up to 28.7 µM. In outline: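 Erythrocytes infected with luciferase-expressing P. falciparum (2% hematocrit, 0.1% parasitemia final) in RPMI 1640 with 0.5% Albumax, exposed to compounds 96 h at 37 C, 5% CO2. Growth inhibition read as decreased luciferase luminescence.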
Regarding `CCCC(=O)N=C1SC2CS(=O)(=O)CC2N1c1ccc(CC)cc1` (stereo unspecified), the Potency is 14.1 µM (active).

On to `Cc1cc(C(C)(C)C)cc(C)c1CCNC(=O)c1c(C)noc1C`, for which the Potency was 10 µM (active).

In the case of `COc1cc2c(O)c3c(c(-c4ccc5c(c4)OCO5)c2cc1OC)C(=O)OC3`, the Potency is 6.31 µM (active).

For `Cc1ccc(-n2c(Cl)c(Cl)nc(Cl)c2=O)cc1`, the Potency is 11.2 µM (active).

On to `CCOc1ccccc1N(CC(=O)Nc1ccc(S(=O)(=O)N2CCCC2)cc1)S(C)(=O)=O`, for which the Potency was 11.2 µM (active).

As to `COc1ccccc1-c1cc(C(=O)N/N=C/c2sccc2C)c2ccccc2n1`, the Potency is 3.55 µM (active).

Turning to `COc1ccc(NC(=O)[C@H](Cc2c[nH]c3ccccc23)NC(=O)[C@@H]2Cc3ccccc3CN2)cc1`, the Potency is 6.31 µM (active).

As for `O=C(O)c1nn(CCSc2ccccc2F)c(=O)c2ccccc12`, the Potency entry was “inactive”.

For the compound `COc1ccc(N2CCc3c(C)nc4c(OC)cc(OC)cc4c32)c(OC)c1`, the Potency is 5.01 µM (active).

Take `CC[C@H]1OC(=O)[C@H](C)[C@@H](O[C@H]2C[C@@](C)(OC)[C@@H](O)[C@H](C)O2)[C@H](C)[C@@H](O[C@@H]2O[C@H](C)C[C@H](N(C)C)[C@H]2O)[C@](C)(O)C[C@@H](C)CN(C)[C@H](C)[C@@H](O)[C@]1(C)O`: the Potency was 0.631 µM (active).

As for `CN1CCN(C(=O)c2cc(COc3c(F)cccc3F)on2)CC1c1ccccc1` (stereo unspecified), the Potency result is “inactive”.

As for `CCN1CCN(Cc2c(O)ccc3c2O/C(=C\C=C\c2ccccc2)C3=O)CC1`, the Potency is 4.47 µM (active).

Regarding `COc1cccc(C(=O)NNc2c3ccccc3nc3ccccc23)c1`, the Potency is 15.8 µM (active).

On to `O=C1c2ccccc2C(=Nc2ccccc2)C1c1cccc(Br)c1` (stereo unspecified), for which the Potency was 3.98 µM (active).

As for `COc1cc(/C=C/C(=O)NC(=O)c2ccccc2O)ccc1OC(C)=O`, the Potency is 8.91 µM (active).

Consider `O=C(CCl)NCCN1C(=O)S/C(=C\c2cccnc2)C1=O`, for which the Potency is 5.01 µM (active).

For `O=C(COc1ccc(Cl)cc1)Nc1cc(S(=O)(=O)N2CCCCC2)ccc1N1CCCCC1`, the Potency is 5.01 µM (active).

With `COc1ccc(Nc2nnc(-c3ccc(C)cc3)c3ccccc23)cc1C(=O)N1CCCCC1`, the Potency is 0.251 µM (active).

Consider `COc1ccc(Cl)cc1/C=C/c1ccc2cccc(O)c2n1`, for which the Potency was 5.62 µM (active).

In the case of `CC(C)NC(=O)c1onc(CSc2cccc(F)c2)c1C(=O)O`, the Potency entry is “inactive”.

As for `CC1CCCN(c2ccc(F)cc2N)C1` (stereo unspecified), the Potency was 8.91 µM (active).

For the compound `C=CCn1c(SCc2cc(=O)n3cc(C)ccc3n2)nnc1-c1ccc(F)cc1`, the Potency was 8.91 µM (active).

For the compound `CCCC(=O)N1CCN(c2ccc(NC(=O)c3ccc([N+](=O)[O-])o3)cc2)CC1`, the Potency is 6.31 µM (active).

With `O=C(Cc1cccs1)NCCc1ccc(Cl)cc1`, the Potency was 5.62 µM (active).

On to `CC(C)[C@H](NC(=O)[C@@H]1Cc2c([nH]c3ccccc23)C2c3ccccc3C(=O)N21)C(=O)N1CCC[C@@H]1C(=O)O` (stereo partly specified), for which the Potency was 14.1 µM (active).

For the compound `CCCN1CCN(CCCNC(=O)c2cc3c(s2)-c2c(C)cccc2OC3)CC1`, the Potency was 12.6 µM (active).

For the compound `COc1ccc2c(C)cc(Sc3nnnn3-c3ccccc3)nc2c1`, the Potency is 15.8 µM (active).

In the case of `Cn1nnnc1Sc1ncnc2scc(-c3ccsc3)c12`, the Potency was 3.98 µM (active).

Consider `C[C@H]1[C@@H](OC(=O)CCC(=O)O)OC2OC3(C)CC[C@H]4[C@H](C)CC[C@@H]1[C@@]24OO3` (stereo partly specified), for which the Potency is 0.0355 µM (active).

On to `O=c1c(Cl)c(Cl)cnn1Cc1nnc(-c2ccc(Cl)cc2)o1`, for which the Potency was 12.6 µM (active).

On to `Fc1ccc(CSc2nncn2NCc2ccc3c(c2)OCO3)cc1`, for which the Potency result was “inactive”.

Take `O=C(CNC(=O)c1ccco1)OCC(=O)c1ccccc1`: the Potency entry was “inactive”.

On to `O=C(CCN1C(=O)/C(=C/c2ccccc2)SC1=S)N[C@@H](CO)Cc1ccccc1`, for which the Potency is 12.6 µM (active).

For `CCCc1[nH]nc2c1C(c1cc(OC)ccc1F)C(C#N)=C(N)O2` (stereo unspecified), the Potency is 3.55 µM (active).

`Cc1cc[n+]2cc(-c3cccc([N+](=O)[O-])c3)c(-c3cccc([N+](=O)[O-])c3)cc2c1`: the Potency is 0.112 µM (active).

As for `COCCN(C(=O)c1ccccc1F)c1nnc(-c2ccc(OC)cc2)s1`, the Potency was 7.08 µM (active).

For the compound `C[N+]1(CCCCSc2ccc(O)cc2)CCCCC1`, the Potency is 4.47 µM (active).

For `COc1ccc(NS(=O)(=O)c2ccc(N3CCOCC3)c(NC(=O)c3ccc(OC)cc3)c2)cc1`, the Potency is 11.2 µM (active).

`CC(=O)Nc1sc(C)c(C)c1C(=O)OCC(=O)N(CC(C)C)C1CCS(=O)(=O)C1` (stereo unspecified): the Potency was 12.6 µM (active).

`Cc1ccc2cc3cc(C(=O)NCCCN4CCCC4=O)oc3nc2c1`: the Potency is 1 µM (active).

As for `CN(CCCN1CCOCC1)C(=O)c1ccc2nc(Cc3cccc(Cl)c3)oc2c1`, the Potency is 11.2 µM (active).

For the compound `COc1ccc(CCNC(=O)C(=O)NCC2OCCN2S(=O)(=O)c2ccc3c(c2)OCCO3)cc1OC` (stereo unspecified), the Potency was 11.2 µM (active).

With `CCCSc1sc(C(=O)OC)c(-c2cccs2)c1C#N`, the Potency result was “inactive”.

Turning to `Cc1ccc(S(=O)(=O)N2CCN(C(=O)c3cc(S(=O)(=O)N(C)C)ccc3N3CCCC3)CC2)c(C)c1`, the Potency was 8.91 µM (active).

On to `COc1ccccc1N1CC(O)=C(c2nc3ccccc3s2)C1=N`, for which the Potency is 11.2 µM (active).

Turning to `CC(=O)N1CN(C2CCCC2)Cc2c1sc1c2CCCC1`, the Potency is 6.31 µM (active).

Turning to `Cc1ccc(C(=O)Nc2ccccc2SCC2CSc3nc4ccccc4c(=O)n32)cc1` (stereo unspecified), the Potency was 10 µM (active).

As for `O=C(c1ccc(Cl)cc1)C(CN1CCCC1)c1ccccc1` (stereo unspecified), the Potency was 7.08 µM (active).

`O=C(c1ccc(Br)o1)N1CCN(c2ccc3nnc(-c4ccccc4)n3n2)CC1`: the Potency is 7.94 µM (active).

Consider `NC(=O)CSc1nc2c(sc3ccccc32)c(=O)n1CCCN1CCOCC1`, for which the Potency is 3.16 µM (active).

For the compound `O=C(NC1CCCCC1)C1CCN(c2nnnn2-c2ccccc2)CC1`, the Potency was 14.1 µM (active).

Take `C=C1C(=O)O[C@@H]2[C@H]1CC[C@H](C)[C@]1(O)CCC(=O)[C@@]21C`: the Potency is 7.08 µM (active).

On to `Nc1nc(C2CC2)c(Sc2sc(N)nc2C2CC2)s1`, for which the Potency entry is “inactive”.

For `O=C1C(Cl)=C(NC2CCCCC2)C(=O)N1c1ccc(Cl)cc1`, the Potency was 12.6 µM (active).

Turning to `CCOc1ccccc1OCCC(=O)N1CCN(S(=O)(=O)c2ccccc2[N+](=O)[O-])CC1`, the Potency is 11.2 µM (active).

Regarding `Cc1cc(NC(=O)CSc2sc3c(O)cc(=O)[nH]c3c2C#N)ccc1Br`, the Potency was 5.62 µM (active).

`O=C(N/N=C/c1ccccn1)c1cc([N+](=O)[O-])cc([N+](=O)[O-])c1`: the Potency was 3.16 µM (active).

On to `CCC(CC)N1CCN(Cc2nc3ccc([N+](=O)[O-])cc3c(=O)n2-c2ccccc2F)CC1`, for which the Potency entry is “inactive”.

As for `CCOc1ccc(Cl)cc1C1=CC(=O)C[C@H](c2ccc(OC)cc2)C1`, the Potency was 12.6 µM (active).

On to `Cn1c(=O)c2c([nH]c(=O)n2C)n(C)c1=O`, for which the Potency result is “inactive”.

Consider `O=[N+]([O-])c1ccc(Sc2cccc3cccnc23)c([N+](=O)[O-])c1`, for which the Potency was 2.82 µM (active).

Take `COc1ccccc1/C=C/C(=O)/C=C/c1ccccc1O`: the Potency is 1 µM (active).

Turning to `COc1ccc(Cl)cc1NC(=O)C(=O)NCc1ccncc1`, the Potency entry is “inactive”.

Turning to `Nc1nc(CCl)nc(N(c2ccccc2)c2ccccc2)n1`, the Potency is 1.41 µM (active).

Regarding `CC(=O)N(C)C1=C(N2CCOCC2)C(=O)c2ccccc2C1=O`, the Potency is 0.0355 µM (active).

With `CCOC(=O)c1ccc(CNC(=O)c2cc(COc3ccccc3SC)on2)o1`, the Potency entry was “inactive”.

As for `COc1ccc(C2CC(c3cccs3)=NN2C(=O)CSc2nnc(N)s2)cc1OC` (stereo unspecified), the Potency was 11.2 µM (active).

`CCS(=O)(=O)c1nc(S(=O)(=O)c2ccc(C)cc2)c(N2CCC3(CC2)OCCO3)s1`: the Potency is 10 µM (active).

With `COc1ccc(-c2nc3c(c(=O)c4ccccc4n3C)c(=O)n2Cc2ccccc2)cc1`, the Potency was 7.08 µM (active).

For the compound `CSc1ccc(C2c3[nH]c4ccccc4c3CCN2C(=O)c2ccnn2C)cc1` (stereo unspecified), the Potency was 3.98 µM (active).

On to `CO[C@H]1OC2O[C@@]3(C)CC[C@H]4[C@H](C)CC[C@@H]([C@H]1C)[C@@]24OO3` (stereo partly specified), for which the Potency is 0.0631 µM (active).

Turning to `COc1cc(/C=C(/C(=O)c2cccs2)c2nc3ccccc3[nH]2)ccc1O`, the Potency is 3.98 µM (active).

For `O=C(COc1ccc(Br)cc1)Nc1cc(S(=O)(=O)N2CCCCC2)ccc1N1CCCCC1`, the Potency was 3.98 µM (active).

As to `N#CCc1nc(C(c2ccccc2)c2ccccc2)no1`, the Potency was 7.08 µM (active).

Take `Cc1ccc(-n2nnnc2SCC(=O)Nc2ccccc2-c2ccccc2)cc1C`: the Potency entry was “inactive”.

With `COc1ccc2nc3cc(Cl)ccc3c(Nc3cc(C(C)C)c(O)cc3C)c2c1`, the Potency was 0.0251 µM (active).

Turning to `CN(CCOc1ccccc1)C(=O)C1CCC(=O)N(CCN2CCOCC2)C1` (stereo unspecified), the Potency entry was “inactive”.

With `Cc1c(CC(=O)N2C[C@H]3C[C@@H](C2)c2cccc(=O)n2C3)c(=O)oc2cc3occ(C(C)(C)C)c3cc12`, the Potency is 12.6 µM (active).

Regarding `CCCCCCn1c(SCCC)nc2c1c(=O)[nH]c(=O)n2C`, the Potency is 14.1 µM (active).

Turning to `Cc1c(CCO)sc[n+]1CC(=O)OCCC12CC3CC(CC(C3)C1)C2`, the Potency was 3.16 µM (active).

Take `CNC(=S)N(CCc1c(C)[nH]c2ccc(C)cc12)Cc1cc(OC)c(OC)c(OC)c1`: the Potency is 11.2 µM (active).

Consider `CCOC(=O)C1CCN(C(=O)C(=O)Nc2ccc3nc4n(c(=O)c3c2)CCCCC4)CC1`, for which the Potency was 7.08 µM (active).

For the compound `COc1ccc2cc3cc(C(=O)Nc4ccc5c(c4)OCO5)oc3nc2c1`, the Potency was 0.891 µM (active).

For the compound `Cc1ncc(CO)c(/C=N/NC(=S)Nc2ccc(F)cc2)c1O`, the Potency is 14.1 µM (active).

`CCCNC(=O)C(Cc1ccc(F)cc1)NC(=O)c1ccccc1` (stereo unspecified): the Potency is 6.31 µM (active).

On to `CCC(=O)N1c2ccccc2NC2=C(C(=O)CC(c3ccco3)C2)C1c1ccco1` (stereo unspecified), for which the Potency was 10 µM (active).

Values taken from PubChem BioAssay AID504848 (National Center for Advancing Translational Sciences (NCATS), 2011).
